Measured values published in the supplement of paper PMC8728848.
Only a selection was taken, and the strongest signals are over-represented in it overall.

Experiments:
Test in all cases: glycan array binding signal (z-score within array); higher = stronger binding
Conditions in all cases: glycan notation: IUPAC condensed, linker removed
[1] = target: Fuc(a1-2)Gal
Procedure, shortened: (§1)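 Arrays were curated from the Consortium for Functional Glycomics database, 3228 in total, and kept only where the protein sequence was available. Binding is expressed as a within-array Z-score. This score was averaged across arrays of the same protein sequence at different concentrations or buffers and across linkers, and negative values can be read as non-binding.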

[2] = target: Fuc(a1-2)Gal(b1-3)GlcNAc(b1-2)Man(a1-3)[Fuc(a1-2)Gal(b1-3)GlcNAc(b1-2)Man(a1-6)]Man(b1-4)GlcNAc(b1-4)GlcNAc
Procedure, shortened: as §1

[3] = target: Fuc(a1-2)Gal(b1-3)GlcNAc(b1-3)[Neu5Ac(a2-6)Gal(b1-4)GlcNAc(b1-6)]Gal(b1-4)Glc
Procedure, shortened: as §1

[4] = target: Fuc(a1-2)Gal(b1-4)Glc
Procedure, shortened: as §1

[5] = target: Fuc(a1-2)Gal(b1-4)GlcNAc(b1-2)Man
Procedure, shortened: as §1

[6] = target: Fuc(a1-2)[Gal(a1-3)]Gal(b1-4)GlcNAc
Procedure, shortened: as §1

[7] = target: Fuc(a1-2)[Gal(a1-3)]Gal(b1-4)GlcNAc(b1-2)Man(a1-3)[Fuc(a1-2)[Gal(a1-3)]Gal(b1-4)GlcNAc(b1-2)Man(a1-6)]Man(b1-4)GlcNAc(b1-4)GlcNAc
Procedure, shortened: as §1

[8] = target: Fuc(a1-2)[Gal(a1-3)]Gal(b1-4)[Fuc(a1-3)]GlcNAc
Procedure, shortened: as §1

[9] = target: Fuc(a1-2)[GalNAc(a1-3)]Gal(b1-3)GlcNAc(b1-6)GalNAc
Procedure, shortened: as §1

[10] = target: Fuc(a1-3)[Gal(b1-4)]GlcNAc(b1-6)GalNAc
Procedure, shortened: as §1

[11] = target: Gal(a1-3)Gal(b1-3)[Fuc(a1-4)]GlcNAc(b1-2)Man(a1-3)[Gal(a1-3)Gal(b1-3)[Fuc(a1-4)]GlcNAc(b1-2)Man(a1-6)]Man(b1-4)GlcNAc(b1-4)GlcNAc
Procedure, shortened: as §1

[12] = target: Gal(a1-3)Gal(b1-4)GlcNAc(b1-2)Man
Procedure, shortened: as §1

[13] = target: Gal(a1-3)GalNAc
Procedure, shortened: as §1

[14] = target: Gal(b1-2)Gal
Procedure, shortened: as §1

[15] = target: Gal(b1-3)GlcNAc(b1-6)Gal(b1-4)GlcNAc
Procedure, shortened: as §1

[16] = target: Gal(b1-4)GlcNAc(b1-2)Man(a1-3)[Man(a1-6)]Man(b1-4)GlcNAc(b1-4)GlcNAc
Procedure, shortened: as §1

[17] = target: Gal(b1-4)GlcNAc(b1-3)Gal(b1-3)GalNAc
Procedure, shortened: as §1

[18] = target: Gal(b1-4)GlcNAc(b1-3)Gal(b1-4)GlcNAc(b1-2)[Gal(b1-4)GlcNAc(b1-3)Gal(b1-4)GlcNAc(b1-6)]Man(a1-6)[Gal(b1-4)GlcNAc(b1-3)Gal(b1-4)GlcNAc(b1-2)Man(a1-3)]Man(b1-4)GlcNAc(b1-4)[Fuc(a1-6)]GlcNAc
Procedure, shortened: as §1

[19] = target: Gal(b1-4)GlcNAc(b1-3)Gal(b1-4)GlcNAc(b1-3)Gal(b1-4)GlcNAc(b1-3)Gal(b1-4)GlcNAc(b1-2)Man(a1-3)[Gal(b1-4)GlcNAc(b1-3)Gal(b1-4)GlcNAc(b1-3)Gal(b1-4)GlcNAc(b1-3)Gal(b1-4)GlcNAc(b1-2)Man(a1-6)]Man(b1-4)GlcNAc(b1-4)[Fuc(a1-6)]GlcNAc
Procedure, shortened: as §1

[20] = target: Gal(b1-4)GlcNAc(b1-3)Gal(b1-4)GlcNAc(b1-3)Gal(b1-4)GlcNAc(b1-3)Gal(b1-4)GlcNAc(b1-3)Gal(b1-4)GlcNAc(b1-2)Man(a1-3)[Gal(b1-4)GlcNAc(b1-3)Gal(b1-4)GlcNAc(b1-3)Gal(b1-4)GlcNAc(b1-3)Gal(b1-4)GlcNAc(b1-3)Gal(b1-4)GlcNAc(b1-2)Man(a1-6)]Man(b1-4)GlcNAc(b1-4)[Fuc(a1-6)]GlcNAc
Procedure, shortened: as §1

[21] = target: Gal(b1-4)GlcNAc(b1-3)[GlcNAc(b1-6)]Gal(b1-4)GlcNAc
Procedure, shortened: as §1

[22] = target: Gal6S(b1-4)Glc6S
Procedure, shortened: as §1

[23] = target: GalNAc(b1-4)GlcNAc(b1-3)GalNAc(b1-4)GlcNAc
Procedure, shortened: as §1

[24] = target: GlcNAc(a1-3)Gal(b1-4)GlcNAc
Procedure, shortened: as §1

[25] = target: GlcNAc(a1-6)Gal(b1-4)GlcNAc
Procedure, shortened: as §1

[26] = target: GlcNAc(b1-2)[GlcNAc(b1-6)]Man(a1-6)[GlcNAc(b1-2)Man(a1-3)]Man(b1-4)GlcNAc(b1-4)GlcNAc
Procedure, shortened: as §1

[27] = target: GlcNAc(b1-3)Gal(b1-4)GlcNAc(b1-2)Man(a1-3)[GlcNAc(b1-3)Gal(b1-4)GlcNAc(b1-2)Man(a1-6)]Man(b1-4)GlcNAc(b1-4)[Fuc(a1-6)]GlcNAc
Procedure, shortened: as §1

[28] = target: GlcNAc(b1-3)GalNAc
Procedure, shortened: as §1

[29] = target: Kdn(a2-3)Gal(b1-4)[Fuc(a1-3)]GlcNAc
Procedure, shortened: as §1

[30] = target: Neu5Ac(a2-3)Gal(b1-3)GlcNAc
Procedure, shortened: as §1

[31] = target: Neu5Ac(a2-3)Gal(b1-3)GlcNAc(b1-2)Man
Procedure, shortened: as §1

[32] = target: Neu5Ac(a2-3)Gal(b1-4)GlcNAc(b1-2)[Neu5Ac(a2-3)Gal(b1-4)GlcNAc(b1-6)]Man(a1-6)[Neu5Ac(a2-3)Gal(b1-4)GlcNAc(b1-2)Man(a1-3)][GlcNAc(b1-4)]Man(b1-4)GlcNAc(b1-4)GlcNAc
Procedure, shortened: as §1

[33] = target: Neu5Ac(a2-3)Gal(b1-4)GlcNAc(b1-3)Gal(b1-4)GlcNAc(b1-3)Gal(b1-4)GlcNAc(b1-2)Man(a1-3)[Neu5Ac(a2-3)Gal(b1-4)GlcNAc(b1-3)Gal(b1-4)GlcNAc(b1-3)Gal(b1-4)GlcNAc(b1-2)Man(a1-6)]GalNAc
Procedure, shortened: as §1

[34] = target: Neu5Ac(a2-3)Gal(b1-4)[Fuc(a1-3)]GlcNAc6S
Procedure, shortened: as §1

[35] = target: Neu5Ac(a2-6)Gal(b1-4)GlcNAc(b1-2)Man(a1-3)[Neu5Ac(a2-3)Gal(b1-4)GlcNAc(b1-2)Man(a1-6)]Man(b1-4)GlcNAc(b1-4)GlcNAc
Procedure, shortened: as §1

[36] = target: Neu5Ac(a2-8)Neu5Ac
Procedure, shortened: as §1

[37] = target: Neu5Ac(a2-8)Neu5Ac(a2-3)Gal(b1-4)Glc
Procedure, shortened: as §1

[38] = target: Neu5Ac(b2-6)GalNAc
Procedure, shortened: as §1

[39] = target: Neu5Gc(a2-6)GalNAc
Procedure, shortened: as §1

B1: Loc1 (Escherichia coli) (protein)
chain: APCALTNVGEQRGTYILKPLSMKGNLTAEKIENTGNIIECTDLQETTNAIKVHFLTQNALKFKVGSRHYIINFPFEYDGKKIELPGKSSYNLEEMLSAINFTIPYSIASVSDSSNTADIFPGTPFPLLFEIEVSSCTGNNTNCNSVRFNYNLNTILQVNLMTHHHHHH
- glycan array binding signal (z-score) [1]: 0.363
- glycan array binding signal (z-score) [2]: -1.09
- glycan array binding signal (z-score) [3]: -0.102
- glycan array binding signal (z-score) [4]: -0.622
- glycan array binding signal (z-score) [5]: -0.607
- glycan array binding signal (z-score) [6]: 2
- glycan array binding signal (z-score) [7]: 1.97
- glycan array binding signal (z-score) [8]: -0.548
- glycan array binding signal (z-score) [9]: -0.51
- glycan array binding signal (z-score) [10]: 3.45
- glycan array binding signal (z-score) [11]: -0.81
- glycan array binding signal (z-score) [12]: 0.198
- glycan array binding signal (z-score) [13]: 7.25
- glycan array binding signal (z-score) [14]: 1.18
- glycan array binding signal (z-score) [15]: 0.216
- glycan array binding signal (z-score) [16]: -0.747
- glycan array binding signal (z-score) [17]: 0.355
- glycan array binding signal (z-score) [18]: 2.29
- glycan array binding signal (z-score) [19]: 2.43
- glycan array binding signal (z-score) [20]: 1.98
- glycan array binding signal (z-score) [21]: -0.48
- glycan array binding signal (z-score) [22]: 0.298
- glycan array binding signal (z-score) [23]: 0.68
- glycan array binding signal (z-score) [24]: -0.527
- glycan array binding signal (z-score) [25]: 2.41
- glycan array binding signal (z-score) [26]: 3.01
- glycan array binding signal (z-score) [27]: 0.259
- glycan array binding signal (z-score) [28]: -0.454
- glycan array binding signal (z-score) [29]: -0.405
- glycan array binding signal (z-score) [30]: -0.838
- glycan array binding signal (z-score) [31]: -0.478
- glycan array binding signal (z-score) [32]: -0.322
- glycan array binding signal (z-score) [33]: 2.75
- glycan array binding signal (z-score) [34]: 0.57
- glycan array binding signal (z-score) [35]: 0.21
- glycan array binding signal (z-score) [36]: 0.04
- glycan array binding signal (z-score) [37]: 8.5
- glycan array binding signal (z-score) [38]: -0.643
- glycan array binding signal (z-score) [39]: 0.381
